Screens (PubChem)
A selection: hits, their analogues and other compounds. The true share with any hit is near 2%.
FUS yeast rescue: qHTS for Suppressors of FUS Proteinopathy: Primary screen using FUS-linked yeast assay; 390,000 tested, 0.24% active; Potency, µM (series often up to 76.6 µM), usual class: activators; AID 1347120, 2019; S. cerevisiae FUS-expressing, growth rescue, OD600, 24 h;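 also: plate controls were DMSO vehicle for no effect and reference control for full effect; nearly all actives have a fitted effect of over 55% in size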
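Yeast FUS proteinopathy model; galactose-induced FUS (2%), starting OD 0.005. Cpds in dilution series, 24hr, 30C, 99% humidity. Abs 600 nm growth. Pos ctrl CP55940 (top 92uM final); neg ctrl DMSO.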
aSyn rescue: qHTS of alpha-syn Inhibitors | 370,000 tested, 0.14% active | AID 652106, 2013 | Potency, µM (series often up to 46.1 µM), inactives show at the highest dose growth rescue (activation), actives largely listed as activators | Yeast expressing alpha-synuclein, growth rescue, BacTiter-Glo, 24 h; also: % of control where 0% means no effect; nearly all actives have a fitted effect of over 65% in size
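Galactose-induced alpha-syn yeast (OD600=0.02, raffinose-pregrown) + pinned cpd, 24 hr, 30 deg C; growth by BacTiter-Glo luminescence. Growth restoration scores as activation.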
Abeta rescue: qHTS for compounds that reverse cellular toxicity of Amyloid beta (A-beta) peptide in yeast: Primary Screen. yeast expressing A-beta42, growth rescue, OD600, 48 h; response scale: 0% DMSO, 100% iron-clioquinol control. Potency, µM (titrated, usually from 46.1 µM), usual class: activators. 410,000 tested, 0.063% active. AID 1347071, 2019; also: nearly all actives have a fitted effect of over 55% in size
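Yeast A-beta toxicity model in growth medium with pinned compounds, 48 h at 30 C; growth read as absorbance at 600 nm. Normalized to FeCl3/clioquinol equimolar mix (positive) and DMSO (negative).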
TDP-43 yeast inh: qHTS of TDP-43 Inhibitors | TDP-43 expressing yeast growth rescue, BacTiter-Glo, 24 h | Potency, µM (series often up to 46.1 µM), inactives show at the highest dose growth rescue (activation), most hits filed as activators | 410,000 tested, 1.8% active | AID 652104, 2013; also: % of control where 0% means no effect; nearly all actives have a fitted effect of over 50% in size
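Readout is BacTiter-Glo luminescence of cell growth, so inhibitors register as activators. TDP-43-expressing yeast at OD600=0.02 in galactose medium, after raffinose pregrowth to mid-log, were incubated with compound for 24 hr at 30 deg C.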
MBNL1 CUG block: qHTS Assay for Inhibitors of MBNL1-poly(CUG) RNA binding; Muscleblind-like protein 1 (Homo sapiens), Q9NR56; TR-FRET MBNL1-His/biotin-(CUG)12 binding, 665/545 ratio; Potency, µM (doses to about 57.5 µM), without a hit: top-dose activity change, negative = inhibition, actives largely listed as inhibitors; 280,000 tested, 0.036% active; AID 2675, 2010; active = well fitted inhibition curve with a large enough effect in the signal ratio, with a control signal flat, not every such curve was filed as active; inconclusive = small, poorly fitted or top-dose-only effect, or effect the other way, or a change in a side signal; inactive = no such curve, though single readings can be large or run the other way; the % refers to the signal ratio; also: % is scaled to controls: 0 for no effect and ±100 for the full control effect
Target sequence (Q9NR56 whole entry, looked up): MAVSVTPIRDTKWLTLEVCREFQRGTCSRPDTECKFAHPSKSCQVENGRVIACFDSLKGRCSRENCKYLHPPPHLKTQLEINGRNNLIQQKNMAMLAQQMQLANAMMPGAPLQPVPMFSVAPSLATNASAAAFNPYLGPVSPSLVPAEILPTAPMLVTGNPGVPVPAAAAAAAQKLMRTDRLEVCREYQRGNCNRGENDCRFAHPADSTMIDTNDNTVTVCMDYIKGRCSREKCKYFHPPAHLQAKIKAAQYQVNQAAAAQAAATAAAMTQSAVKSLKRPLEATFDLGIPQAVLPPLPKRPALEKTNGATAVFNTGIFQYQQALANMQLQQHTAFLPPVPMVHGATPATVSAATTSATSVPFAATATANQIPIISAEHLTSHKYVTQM
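TR-FRET readout: Ex 340 nm, 665/545 nm emission ratio, normalized to buffer-only (basal) and MBNL1-(CUG)12 controls. Complex of MBNL1-His with Biotin-(CUG)12, compounds 92 nM–58 uM, incubated 60 min at room temperature.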
GRP78 ERSR act: qHTS for Inducers of the Endoplasmic Reticulum Stress Response (ERSR) in Human Glioma: qHTS. Potency, µM, inactives show at the highest dose activation, most hits filed as activators. AID 602332, 2012. U87-MG GRP78 promoter luciferase reporter, 16 h. 420,000 tested, 0.02% active; also: series mostly up to about 76 µM; % of control where 0% means no effect; nearly all actives have a fitted effect of over 35% in size
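Stably transfected U87-MG human glioma cells carrying a GRP78-based luminescent sensor were seeded at 1000 cells/well, pin-dosed with compounds and incubated 16 h. Luciferase reagent was then added, and end-point luminescence was read after 10 min at room temperature.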
* hit, by the source's call; ! = a repeat was not active. Unless noted, calls follow the shape of the dose curve; as a rule, active = well fitted curve in the direction sought with a large enough effect; inconclusive = small, poorly fitted or top-dose-only effect, or another doubt; inactive = no such curve, though single readings can be large; an effect the other way counts as inactive or inconclusive. Potency is read from the fitted curve at half-maximal effect.

What do the screens show for `O=C(NC1CCCCN(Cc2cccc(C(F)(F)F)c2)C1=O)c1cccc(C(F)(F)F)c1` (configuration not stated)?
FUS yeast rescue: inactive

How did Cc1c(CCNC(=O)c2ccc(Br)o2)sc2nc(-c3ccc(Cl)cc3)nn12 do in these assays?
FUS yeast rescue: inactive; Abeta rescue: inactive; TDP-43 yeast inh: inconclusive; GRP78 ERSR act: -5%

Results for CC1Cc2nc(SCC(=O)N3CCN(c4ccccc4)CC3)n(CCc3ccccc3)c(=O)c2S1 (configuration not stated) ?
FUS yeast rescue: 14µM*; aSyn rescue: 2%; Abeta rescue: inactive; TDP-43 yeast inh: inconclusive; MBNL1 CUG block: 6%; GRP78 ERSR act: 0%

Results for Cc1ccc(NC(=O)C2CCCN(c3cnccn3)C2)cc1Cl (configuration not stated) ?
FUS yeast rescue: inactive; Abeta rescue: inactive; TDP-43 yeast inh: 22µM*; GRP78 ERSR act: -1%

How did CC(O)(COc1ccccc1)c1ccc2c(c1)CN(Cc1cccnc1)CCO2 (configuration not stated) do in these assays?
GRP78 ERSR act: -4%

How did CC(=O)C1=C(c2ccc(Cl)c(Cl)c2)N(C(C)=O)n2cnnc2S1 do in these assays?
FUS yeast rescue: inactive; Abeta rescue: inactive; TDP-43 yeast inh: 10µM*; GRP78 ERSR act: 2%

What do the screens show for `Cc1c(CC(=O)N2CCC(O)CC2)c(=O)oc2cc3c(cc12)CCC1(CCCCC1)O3`?
FUS yeast rescue: 32µM*; aSyn rescue: 2%; Abeta rescue: inactive; TDP-43 yeast inh: 2%; GRP78 ERSR act: 0%

How did CNc1ccccc1C(C)(C)c1cc(-c2cccc([N+](=O)[O-])c2)no1 do in these assays?
FUS yeast rescue: inactive; aSyn rescue: 8%; Abeta rescue: 11µM*; TDP-43 yeast inh: 28%; MBNL1 CUG block: 20%; GRP78 ERSR act: -7%

What do the screens show for `O=C(Nc1ccccc1)c1cc(C2CCCN(C(=O)C/C=C/c3ccccc3)C2)on1` (configuration not stated)?
FUS yeast rescue: inconclusive; aSyn rescue: -4%; Abeta rescue: inactive; TDP-43 yeast inh: 22µM*; GRP78 ERSR act: -3%

What do the screens show for `COc1ccc(OC)c(CN2CCC3(CCC(CNC(=O)c4ccco4)O3)CC2)c1` (configuration not stated)?
GRP78 ERSR act: -3%

What do the screens show for `COc1ccccc1NC(=O)COC(=O)c1c(C)nn(-c2ccccc2)c1C`?
FUS yeast rescue: inactive; aSyn rescue: -2%; Abeta rescue: inactive; TDP-43 yeast inh: 18µM*; GRP78 ERSR act: 6%

Results for CCn1c(-c2ccccc2F)nc2cc(C(=O)N3CCNC(=O)C3CC(=O)OC)cc(NC(C)=O)c21 (configuration not stated) ?
GRP78 ERSR act: -3%

How did Cc1cc(C)n2c(SCC#N)nnc2n1 do in these assays?
FUS yeast rescue: inactive; aSyn rescue: -7%; Abeta rescue: inactive; TDP-43 yeast inh: 17%; MBNL1 CUG block: -7%; GRP78 ERSR act: -3%

Results for Cc1c([N+](=O)[O-])cnc(Sc2ccccc2)c1[N+](=O)[O-] ?
FUS yeast rescue: inactive; aSyn rescue: -24%; Abeta rescue: inactive; TDP-43 yeast inh: 22µM*; GRP78 ERSR act: -13%

Results for O=S(=O)(Nc1cc(Br)cc2cccnc12)c1cccc2ccccc12 ?
aSyn rescue: 25µM*; GRP78 ERSR act: inconclusive

Results for COc1ccc(Cl)cc1C(=O)NCCS(=O)(=O)N1CCN(c2ccccc2OC)CC1 ?
FUS yeast rescue: inconclusive; Abeta rescue: inactive; TDP-43 yeast inh: 11µM*; GRP78 ERSR act: -3%

How did CC(C)C[C@H](N)c1nnc(SCC(=O)Nc2ccc(Br)cc2)o1 do in these assays?
FUS yeast rescue: inactive; aSyn rescue: 0%; Abeta rescue: inactive; TDP-43 yeast inh: -18%; MBNL1 CUG block: -1%; GRP78 ERSR act: -5%

How did O=C(NCCc1ccc(Cl)cc1)c1ccc(CSCc2cccc(Cl)c2)o1 do in these assays?
FUS yeast rescue: inactive; Abeta rescue: inactive; TDP-43 yeast inh: 20µM*; GRP78 ERSR act: -4%

What do the screens show for `CCCn1c2ccccc2c2cnn(CC(=O)NCCCOC)c(=O)c21`?
FUS yeast rescue: inactive; aSyn rescue: 9%; Abeta rescue: inactive; TDP-43 yeast inh: 6%; MBNL1 CUG block: 0%; GRP78 ERSR act: -5%

Results for CC(C)C1C(=O)N(Cc2cn(CCC3OCCO3)nn2)CCS(=O)(=O)N1Cc1ccc(-c2ccncc2)cc1 (configuration not stated) ?
FUS yeast rescue: inactive; aSyn rescue: -2%; Abeta rescue: inactive; TDP-43 yeast inh: 18%; GRP78 ERSR act: -1%

What do the screens show for `Cc1nc(Br)c(Br)n1Cc1ccccc1`?
FUS yeast rescue: inactive; aSyn rescue: 4%; Abeta rescue: inactive; TDP-43 yeast inh: 11µM*; GRP78 ERSR act: -1%

How did CCOC(=O)c1c(CN2CCOCC2)n(-c2ccccc2)c2cc(Br)c(OC)cc12 do in these assays?
FUS yeast rescue: inactive; aSyn rescue: -2%; Abeta rescue: inactive; TDP-43 yeast inh: 16µM*; MBNL1 CUG block: -6%; GRP78 ERSR act: -3%

What do the screens show for `CC1=C(C(=O)OCc2ccccc2)C(c2ccccc2Cl)NC(=O)N1CCCCCC(=O)O` (configuration not stated)?
FUS yeast rescue: inactive; aSyn rescue: -3%; Abeta rescue: inactive; TDP-43 yeast inh: 35µM*; MBNL1 CUG block: -7%; GRP78 ERSR act: 0%

Results for O=C(COc1ccccc1)Nc1ccc2[nH]ncc2c1 ?
FUS yeast rescue: inactive; aSyn rescue: -1%; Abeta rescue: inactive; TDP-43 yeast inh: 1%; MBNL1 CUG block: -3%; GRP78 ERSR act: 5%

How did COC(=O)c1ccc(-c2cccc3c2OC(CNC(=O)/C=C/c2ccc(OC)c(OC)c2)C3)nc1 (configuration not stated) do in these assays?
GRP78 ERSR act: 0%

Results for C[C@@H]1CN([C@@H](C)CO)C(=O)Cc2cc(NC(=O)Nc3ccc(C(F)(F)F)cc3)ccc2O[C@@H]1CN(C)S(=O)(=O)c1ccc(Cl)cc1 ?
FUS yeast rescue: 18µM*; aSyn rescue: 2%; Abeta rescue: inactive; TDP-43 yeast inh: 4%; GRP78 ERSR act: -3%

How did COc1ccc2nc(N3CCN(C(=O)C4COc5ccccc5O4)CC3)sc2c1 (configuration not stated) do in these assays?
FUS yeast rescue: inactive; aSyn rescue: 21%; Abeta rescue: inactive; TDP-43 yeast inh: inconclusive; GRP78 ERSR act: 5%

Results for O=C(OCc1cn(Cc2cccc(C(F)(F)F)c2)nn1)N1CCOCC1 ?
FUS yeast rescue: inactive
